Shown are actives, neighbours in structure and some others; about 2.7% of the full set was active somewhere.
MsrA inh: inhibits bovine methionine sulfoxide reductase A; hit rate 0.75% among 360,000; purified bovine MsrA, absorbance read-out; inhibition, % at 15.5 µM; AID 651718; in the data active = inhibition above about 4.5%;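 note: 0% = vehicle wells with enzyme and 100% = reference inhibitor wells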
NadD block: blocks S. aureus nicotinate mononucleotide adenylyltransferase. purified NadD enzyme, colorimetric absorbance read-out. inhibition, % at 20 µM. hit rate 0.78% among 360,000. AID 602399; in the data active = inhibition above about 26%
bovine MsrA act: bovine methionine sulfoxide reductase A activation. hit rate 0.3% among 360,000. activation, % at 10.6 µM. purified bovine MsrA, absorbance read-out; in the data active = activation above about 7.5%;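 note: 0% = vehicle and 100% = reference activator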
rCAG RNA binder: r(CAG) repeat RNA binding; TO-PRO-1 dye displacement fluorescence; inhibition, % at 3 µM; hit rate 1.3% among 370,000; AID 651821;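 active = inhibition above the plate cutoff, the mean of all test compounds on that plate plus 3 SD, cut at about 35% in these data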;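 note: 0% = DMSO alone and 100% = 100 µM mitoxantrone as full dye displacement; higher means more dye released from RNA so lower well fluorescence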
NadD conf: NadD (S. aureus) inhibition, single concentration confirmation; inhibition, % at 20 µM; purified S. aureus NadD, colorimetric enzyme assay; AID 624309; hit rate 13% among 2,000; shares compounds with NadD block; in the data active = inhibition mostly above about 42%, no sharp cut-off; inactive = mostly below about 42%
* marks the source's active call; other numbers are inactive results; · = no result given.

SMILES	MsrA inh	NadD block	bovine MsrA act	rCAG RNA binder	NadD conf
N=c1scc(-c2ccccc2)n1/N=C/c1ccco1	2	38*	·	19	45
C/C(=N\NC(N)=S)C1=CCC2C3CC[C@H]4CC(O)CC[C@]4(C)C3CC[C@]12C (some centres undefined)	1	36*	-7	2	12
CCOC(=O)[C@]12CCC=C1N(Cc1ccco1)C(=O)[C@H](CC(=O)N1CCN(C(=O)C3CC3)CC1)C2	0	10	-2	9	·
Brc1ccc(-c2csc(Nc3nc(-c4ccc(Br)cc4)cs3)n2)cc1	0	30*	-5	5	-1
O=C(COC(=O)c1ccc(NS(=O)(=O)c2cccs2)cc1)NCc1ccco1	·	30*	-3	·	32
COC(=O)c1ccc(N2C(c3cc(OC)cc(OC)c3)=Cc3ccc(-c4ccc(C(N)=O)cc4)cc3C2CC(=O)C2CC2)cc1 (centres undefined)	4	24	-13	14	·
O=C(N/N=C/c1ccccn1)c1cc(-c2ccc(Cl)cc2)nc2ccccc12	-1	31*	-3	7	6
CC(C)C[C@@H](CN1CCCC1CN1C(=S)NC[C@@H]1Cc1ccc(O)cc1)N1C[C@H](Cc2ccc(O)cc2)N(CC2CCCCC2)C1=S (some centres undefined)	0	54*	-2	15	30
Cc1ccc(S(=O)(=O)N2CCN(c3ncnc4scc(-c5ccc(F)cc5)c34)CC2)cc1	0	37*	-3	2	14
O=C(N/N=C/c1ccccc1Cl)c1nc2ccc([N+](=O)[O-])cc2c(=O)[nH]1	0	36*	-2	6	42
Cc1ccc2[nH]c(C)c(CCNC(=O)c3cc4cc([N+](=O)[O-])ccc4oc3=O)c2c1	0	33*	-4	7	5
CCOC(=O)C1=CCN(S(=O)(=O)c2ccc(Cl)cc2)C1c1cccc(C)c1 (centres undefined)	0	-3	0	1	·
O=[N+]([O-])c1ccccc1S(=O)(=O)Nc1ccc(S(=O)(=O)Nc2nccs2)cc1	-1	-6	-4	4	·
COc1ccc2c(Cl)c(C(=O)OCC(=O)c3ccc4c(c3)NC(=O)CO4)sc2c1Cl	0	40*	-7	3	0
O=C(NCc1nc2ccccc2[nH]1)C1=C[C@H](c2csc3ccccc23)C[C@H](OCc2ccc(CO)cc2)O1	2	32*	-2	16	45
Cc1cccc(NC(=O)CNC(=O)CCNC(=O)c2ccc(C(C)(C)C)cc2)c1C	0	0	-4	-1	·
CC(C)Sc1nc2sc3c(c2c2nnc(SCC(=O)NCc4ccco4)n12)CCCC3	0	38*	-1	13	37
CCCOc1ccc(N2C(=O)CC(SC(=N)N3N=C(c4ccccc4)CC3c3ccccc3)C2=O)cc1 (centres undefined)	1	43*	-3	8	3
Nc1nonc1-c1nc2ccccc2n1CC(=O)N/N=C\c1ccc(-c2ccc(Cl)cc2)o1	1	42*	-11	3	9
COc1ccc(C(=O)Nc2ccc(C3CC3(Cl)Cl)cc2)cc1 (centres undefined)	0	-7	-2	-2	·
CCOc1ccc(CCN2C(=S)N([C@@H](Cc3ccccc3)CN3CCCC3CN3C(=S)NC[C@@H]3Cc3ccccc3)C[C@@H]2Cc2ccc(O)cc2)cc1 (some centres undefined)	0	50*	-2	14	8
Fc1ccccc1NC(=S)N1CCN(Cc2ccccc2)CC1	-1	-4	-5	0	·
Clc1ccc(C(Cn2ccnc2)OCc2c(Cl)cccc2Cl)c(Cl)c1 (centres undefined)	1	33*	-2	3	21
CO/N=C/C(=N\Nc1cc(OC)cc(OC)c1)C(=O)c1ccccc1	2	2	-5	2	·
CCOC(=O)/C(C#N)=C1/C=Nc2ccccc2N1	2	-2	0	0	·
SMILES	MsrA inh	NadD block	bovine MsrA act	rCAG RNA binder	NadD conf
Cc1nn(-c2ccccc2)c(N2CCCC2)c1/C=N/Nc1ccc(S(=O)(=O)Nc2ccccc2)cc1[N+](=O)[O-]	0	47*	-2	4	22
COC(=O)C(C)Oc1ccc(Cl)c(CN2OCC(C)(C)C2=O)c1 (centres undefined)	-2	-7	-4	-4	·
O=c1cc(-c2ccc(OCc3ccccc3)cc2)oc2cc(OCc3ccccc3)cc(OCc3ccccc3)c12	2	42*	-1	10	13
O=c1[nH]c(=O)c2cn[nH]c2[nH]1	-1	-5	-2	3	·
O=C1c2ccccc2C(c2nnnn2-c2ccc3c(c2)OCCO3)N1Cc1cccnc1 (centres undefined)	-1	-1	2	2	·
COc1cc(/C=N/Nc2ccc(Cl)c(C(=O)O)c2)ccc1OC(=O)c1ccc(F)cc1	0	18	-1	9	·
CCC(C)(C)C1CCC2(CC1)NC(=O)N(CC(=O)NC(C)CCc1ccccc1)C2=O (centres undefined)	0	48*	-4	-5	-21
CC(C)C[C@H]1CNC(=S)N1CC1CCCN1C[C@H](Cc1ccccc1)N1C[C@H](Cc2ccc(O)cc2)N(CC2CCCCC2)C1=S (some centres undefined)	0	32*	-3	13	-1
Cc1ccc(S(=O)(=O)N2CCCCC2)cc1C(=O)N1CCCCCC1	0	-6	5	1	·
c1ccc2c(-c3cc(NCc4ccncc4)n4nccc4n3)cccc2c1	0	-1	-5	2	·
O=C(CSC1=NCCS1)Nc1cccc(F)c1	1	-2	-2	-3	·
Cc1ccc(N(CC(=O)NCc2ccco2)C(=O)CNS(=O)(=O)c2ccccc2)c(C)c1	1	-9	-2	0	·
CCN(CC)S(=O)(=O)c1cc(NC(=O)COC(=O)C2CCC2)ccc1C	0	0	-2	1	·
O=C1C2CCCCC2C(=O)N1c1cccc(OS(=O)(=O)c2ccccc2)c1 (centres undefined)	0	4	-4	-6	·
Oc1ccc(C[C@H]2CNC(=S)N2CC2CCCN2C[C@H](Cc2ccc(O)cc2)N2C[C@H](Cc3ccc(O)cc3)N(CC3CCCCC3)C2=S)cc1 (some centres undefined)	1	48*	-7	15	47
C/C=C\C=C\C(=O)Nc1cccc(C2=NOC3(C2)C[C@@H](C(N)=O)N(C(=O)C(c2ccccc2)c2ccccc2)C3)c1 (some centres undefined)	-1	39*	0	16	55*
CC(NC(=O)C1CCN(CCOc2ccc(Cl)cc2)CC1)c1cccc2ccccc12 (centres undefined)	-1	-3	1	1	·
CCOc1ccc(CCN2C(=S)N([C@@H](Cc3ccc(O)cc3)CN3CCC[C@@H]3CN3C(=S)NC[C@@H]3Cc3ccc(O)cc3)C[C@@H]2Cc2ccc(O)cc2)cc1	-1	36*	-3	12	23
CCNC(=S)NNC(=O)c1cc(-c2cccnc2)nc2ccccc12	2	-3	-10	10	·
Cc1cc(F)ccc1S(=O)(=O)Nc1ccccc1C(=O)Nc1ccccc1-c1nc2ccccc2[nH]1	·	33*	-5	·	0

Assay outcomes (PubChem)
